The nature of assay [1]: Quantitative High-Throughput drug screen in 47 multiple myeloma cell lines against the NCATS MIPE library collection: LP1_DSMZ cell viability assay (AID 1918982). Note: nearly all actives have a fitted effect of over 35% in size. In outline: (§1)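 Myeloma cells (500/well) treated with MIPE 4.0 compounds for 48 h at 37 °C, 5% CO2. Viability read as ATP via CellTiter-Glo luminescence after 5 min at RT; DMSO-only wells = 100%, media-only = 0% viability.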

A short description of assay [2]: Quantitative High-Throughput drug screen in 47 multiple myeloma cell lines against the NCATS MIPE library collection: KMS28PE_JCRB cell viability assay (AID 1918983). Note: nearly all actives have a fitted effect of over 35% in size. The method, boiled down:
as §1

The nature of assay [3]: Quantitative High-Throughput drug screen in 47 multiple myeloma cell lines against the NCATS MIPE library collection: KMS34_JCRB cell viability assay (AID 1918985). Note: nearly all actives have a fitted effect of over 40% in size. The method, boiled down: as §1
Assay [4] can be described thus: Quantitative High-Throughput drug screen in 47 multiple myeloma cell lines against the NCATS MIPE library collection: OCIMY5_PLB cell viability assay (AID 1918988). Note: nearly all actives have a fitted effect of over 65% in size. In outline: as §1
Assay [5] is described as follows: Quantitative High-Throughput drug screen in 47 multiple myeloma cell lines against the NCATS MIPE library collection: OPM1_PLB cell viability assay (AID 1918989). Note: nearly all actives have a fitted effect of over 40% in size. In outline:
as §1

The nature of assay [6]: Quantitative High-Throughput drug screen in 47 multiple myeloma cell lines against the NCATS MIPE library collection: SKMM1_PLB cell viability assay (AID 1919863). Note: nearly all actives have a fitted effect of over 35% in size. Particulars: SKMM1 myeloma viability, CellTiter-Glo ATP, 48 h; viability: active compounds read low. The method, boiled down: as §1
(Cellular ATP, detected with luciferase, serves as a proxy for viable cell number.)

The nature of assay [7]: Quantitative High-Throughput drug screen in 47 multiple myeloma cell lines against the NCATS MIPE library collection: U266_ATCC cell viability assay (AID 1919864). Note: nearly all actives have a fitted effect of over 35% in size. The method, boiled down:
as §1

Assay [8] in a line: Quantitative High-Throughput drug screen in 47 multiple myeloma cell lines against the NCATS MIPE library collection: OCIMY7_PLB cell viability assay (AID 1918987). Note: nearly all actives have a fitted effect of over 65% in size. The following applies: OCI-MY7 myeloma viability, CellTiter-Glo ATP, 48 h; viability (% of DMSO): at 45.8 µM (top of the series). The method, boiled down: as §1
Assay [9] is described as follows: Quantitative High-Throughput drug screen in 47 multiple myeloma cell lines against the NCATS MIPE library collection: XG6_PLB cell viability assay (AID 1919865). Note: nearly all actives have a fitted effect of over 40% in size. In outline:
as §1

A short description of assay [10]: Quantitative High-Throughput drug screen in 47 multiple myeloma cell lines against the NCATS MIPE library collection: L363_DSMZ cell viability assay (AID 1918984). Note: nearly all actives have a fitted effect of over 40% in size. The method, boiled down: as §1

Results filed as inconclusive are left out. Values without a mark were called inactive. Calls of active or inactive are those of the source. Calls come from the whole dose curve; as a rule, active = well fitted cell-killing curve with a large enough effect; inconclusive = small, poorly fitted or top-dose-only effect, or effect the other way; inactive = no such curve, though single readings can be large or run the other way. Positions of bridges follow the written chain, without caps; N, C: chain ends. Non-standard residues stand in square brackets, D forms with d. Residues, ends and D or L forms follow the SMILES beside them. ξ: configuration not given here. *: point of attachment. Octanoyl(6-Me) = CCC(C)CCCCC(=O)*; ξThr(3R) = C[C@@H](O)C(N)C(=O)O; dDab = NCC[C@@H](N)C(=O)O; Dab = NCC[C@H](N)C(=O)O
Potency is the fitted concentration of half-maximal effect.

`CC(C)c1cc(C(C)C)c(CC(=O)NS(=O)(=O)Oc2c(C(C)C)cccc2C(C)C)c(C(C)C)c1`: the Potency in [1] was 20.9 µM (active); in assay [2] it was 23.5 µM (active); in [3], 18.7 µM (active); in assay [4], 33.2 µM (active); in [5], 9.35 µM (active); in assay [6], 26.4 µM (active). The Potency entry in assay [7] was “inactive”.

As for `CCOc1cc2c(c(F)c1OCC)C(=N)N(CC(=O)c1cc(N3CCOCC3)c(OC)c(C(C)(C)C)c1)C2`, the Potency was 16.6 µM (active) in [1]; 20.9 µM (active) in [2]; 23.5 µM (active) in assay [3]; 7.43 µM (active) in [8]; 16.6 µM (active) in [4]; 14.8 µM (active) in [5]. For the same compound, the Potency is 20.9 µM (active) in assay [6] and 9.35 µM (active) in assay [9].

Turning to `C[N+]1(C)[C@@H]2C[C@@H](OC(=O)C(O)(c3cccs3)c3cccs3)C[C@H]1[C@@H]1O[C@@H]12`, the Potency result in [1], in assay [2], in assay [10], in assay [4], in [5] and in [7] was “inactive” in each case. Besides, the Potency entry in [9] is “inactive”.

In the case of `C=CC(=O)Nc1cccc(Nc2nc(NC3CCC(N(C)C)CC3)nc3c2ncn3C(C)C)c1` (stereo not given), the Potency in [1] is 0.372 µM (active); in [2] it was 0.469 µM (active); in assay [3], 1.05 µM (active); in assay [8] it was 0.0743 µM (active); in assay [4], 0.0526 µM (active); in assay [5], 0.469 µM (active). Further, the results for the Potency in assay [7] and in assay [9] were 0.296 µM (active) and 0.0166 µM (active), respectively.

In general, viability refers to a read-out of living cells in per cent, often relative to untreated cells. Turning to `CON=C(C(=O)N[C@@H]1C(=O)N2C(C(=O)O)=C(Cn3ccc(=N)n3CCO)CS[C@H]12)c1csc(N)n1`, the Potency entry in assay [1], in [2], in assay [10], in assay [4] and in assay [9] was “inactive” each time. In assay [6], the viability was 112%.

Turning to `CN[C@@H]1C[C@H]2O[C@@](C)([C@H]1OC)n1c3ccccc3c3c4c(c5c6ccccc6n2c5c31)C(=O)N[C@H]4O`, the Potency is 1.05 µM (active) in [1]; 0.833 µM (active) in [2]; 0.372 µM (active) in [3]; 0.0235 µM (active) in assay [8]; 0.264 µM (active) in [4]; 0.0935 µM (active) in assay [5]. Moreover, the Potency in assay [6] was 5.9 µM (active); in assay [7] it was 1.05 µM (active); in assay [9], 0.0833 µM (active).

As to `C=C1C[C@@]2(O)O[C@@]3(C[C@H]2C(C)C)[C@H](C)CC[C@H]13`, the Potency entry in assay [1], in assay [2], in assay [3], in [4], in assay [5] and in assay [7] was “inactive” throughout. Also, the Potency result in [9] was “inactive”. The viability in assay [6] was 114%.

On to `COc1ccc(CCC(=O)c2c(O)cc(O[C@@H]3O[C@H](CO)[C@@H](O)[C@H](O)[C@@H]3O[C@@H]3O[C@@H](C)[C@H](O)[C@@H](O)[C@@H]3O)cc2O)cc1O`, for which the Potency result in assay [1], in assay [2], in [3] and in assay [5] was “inactive” in each case. Further, the Potency is 10.5 µM (active) in [8], 8.33 µM (active) in [7] and 5.26 µM (active) in assay [9].

As for `Cc1cnc(Nc2ccc(CN3CCOCC3)cc2)nc1Nc1cccc(S(=O)(=O)NC(C)(C)C)c1`, the Potency is 5.9 µM (active) in [1]; 9.35 µM (active) in assay [2]; 2.35 µM (active) in assay [3]; 0.526 µM (active) in assay [8]; 1.87 µM (active) in [4]; 0.935 µM (active) in assay [5]. Also, the Potency was 5.26 µM (active) in assay [6] and 1.18 µM (active) in assay [9].

As for `Nc1nc(=O)n([C@H]2CSC(CO)O2)cc1F` (stereo not given in full), the Potency result in [1], in [2], in assay [10] and in assay [5] was “inactive” each time. In addition, the viability in [6] was 114%.

Regarding `CCC(C)CCCCC(=O)N[C@@H](CCN)C(=O)NC(C(=O)N[C@H](CCN)C(=O)N[C@@H]1CCNC(=O)C([C@@H](C)O)NC(=O)[C@@H](CCN)NC(=O)[C@@H](CCN)NC(=O)[C@@H](CC(C)C)NC(=O)[C@H](Cc2ccccc2)NC(=O)[C@H](CCN)NC1=O)[C@@H](C)O` (stereo partly drawn) ({Octanoyl(6-Me)}-[Dab][ξThr(3R)][dDab][dDab][Dab]F[dL][dDab][dDab][ξThr(3R)]; lactam 4-C), the Potency entry in assay [1], in assay [2], in assay [3] and in assay [8] was “inactive” in each case. In addition, the viability in assay [6] was 110%.

With `c1coc(CNc2ncnc3nc[nH]c23)c1`, the Potency result in [1] and in assay [2] was “inactive” in each case. The figures for the Potency in assay [10] and in assay [4] were 11.8 µM (active) and 2.09 µM (active), respectively.

For `Cc1cc(C(=O)NOCCO)c(Nc2ccc(I)cc2F)n(C)c1=O`, the Potency result in assay [1], in assay [2] and in assay [10] was “inactive” in each case. In [6], the viability is 90.9%.

For the compound `CC(C)(O)[C@H]1CC[C@@](C)([C@H]2[C@@H](O)C[C@@]3(C)[C@@H]4C[C@H](O[C@@H]5O[C@H](CO)[C@@H](O)[C@H](O)[C@@H]5O)[C@H]5C(C)(C)[C@@H](O[C@@H]6OC[C@@H](O)[C@H](O)[C@@H]6O)CC[C@@]56C[C@@]46CC[C@]23C)O1`, the Potency result in [1], in assay [2], in assay [3], in assay [8] and in assay [7] was “inactive” each time. In addition, in assay [5], the Potency was 16.6 µM (active).

Regarding `C[C@@H](Oc1ccc2[nH]nc(C=Cc3cnn(CCO)c3)c2c1)c1c(Cl)cncc1Cl`, the Potency in [1] is 20.9 µM (active); in assay [2] it was 4.18 µM (active); in [3] it was 0.209 µM (active); in assay [8] it was 0.148 µM (active); in assay [4], 6.62 µM (active); in [6], 26.4 µM (active). The Potency in assay [7] is 23.5 µM (active); in [9], 0.662 µM (active).

Consider `CC1(C)CC(O)CC(C)(C)N1[O]`, for which the Potency entry in [1], in assay [2], in [10], in assay [5] and in [9] was “inactive” in each case.

The values are drawn from PubChem BioAssay (NCATS).
